MCF10A rereplic: DNA re-replication induction in MCF 10a cells; 350,000 tested, 2.9% active; Potency, µM (doses to about 46.1 µM), without a hit: top-dose activity, positive = re-replication, actives largely listed as activators; MCF 10A DNA re-replication, Hoechst nuclear intensity, 48 h; also: potency is read from the fitted curve at half-maximal effect; % of control where 0% means no effect; nearly all actives have a fitted effect of over 50% in size
DRD3 agonist: activates the human D3 dopamine receptor | P35462 | D3R DiscoveRx beta-arrestin cells, luminescence, 90 min | max activation, % | 410,000 tested, 0.58% active | AID 652048; in the data active = max activation above about 30%; also: 0% is about no effect
Target sequence (P35462 whole entry, looked up): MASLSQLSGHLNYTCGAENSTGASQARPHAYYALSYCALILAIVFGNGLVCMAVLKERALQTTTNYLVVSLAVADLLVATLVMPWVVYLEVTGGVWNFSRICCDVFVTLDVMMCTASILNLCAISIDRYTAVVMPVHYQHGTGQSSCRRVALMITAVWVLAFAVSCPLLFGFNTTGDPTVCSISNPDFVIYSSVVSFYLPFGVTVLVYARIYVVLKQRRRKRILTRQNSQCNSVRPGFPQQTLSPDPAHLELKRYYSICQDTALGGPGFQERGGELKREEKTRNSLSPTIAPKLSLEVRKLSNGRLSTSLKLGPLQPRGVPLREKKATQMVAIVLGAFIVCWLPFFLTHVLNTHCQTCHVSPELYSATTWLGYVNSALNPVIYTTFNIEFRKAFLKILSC
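Agonist mode: compounds and dopamine controls were applied to plated cells for 90 min at 37 degrees C after an overnight attachment at 1500 cells/well. Luminescent read-out followed 30 - 60 minutes at room temperature with DiscoveRx detection reagent.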
KB-V1 cytotox: KB-V1 MDR subline cytotoxicity | KB-V1 MDR cells viability, CellTiter-Glo, 72 h | Potency, µM (top dose mostly 46.1 µM), hits mostly cytotoxic | 400,000 tested, 3.4% active | AID 1347076; also: potency is read from the fitted curve at half-maximal effect; % is scaled to controls: 0 for no effect and ±100 for the full control effect; nearly all actives have a fitted effect of over 60% in size
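KB-V1, DMEM (no phenol red) + 10% FBS; cpd pin-transferred, titration series; 72 h, 37 degrees C; CellTiter-Glo, luminescence. Data normalized, curve-fit.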
KB-3-1 cytotox: KB-3-1 parental cell cytotoxicity | KB-3-1 viability, CellTiter-Glo ATP luminescence, 72 h | Potency, µM (top dose mostly 46.1 µM), actives largely listed as cytotoxic | AID 1347075 | 400,000 tested, 1.4% active; also: potency is read from the fitted curve at half-maximal effect; % is scaled to controls: 0 for no effect and ±100 for the full control effect; nearly all actives have a fitted effect of over 60% in size
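KB-3-1 parental drug-naive adenocarcinoma cells in DMEM/10% FBS, incubated 72 h at 37 C with pin-transferred compounds across a concentration series. Viability by CellTiter-Glo luminescence; concentration-response curves fitted after normalization.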
SW480 rereplic: inducers of DNA re-replication in SW480 colon cancer cells. Potency, µM (titrated, usually from 46.1 µM), without a hit: at the highest dose re-replication activation, most hits filed as activators. AID 624297. SW480 DNA re-replication, Hoechst DNA content imaging, 48 h. 340,000 tested, 1.8% active; also: potency is read from the fitted curve at half-maximal effect; % of control where 0% means no effect; nearly all actives have a fitted effect of over 55% in size
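Cells (250 per well) received 23 nL compound or DMSO by pin tool and were kept 48 hr at 37 C, 5% CO2. Nuclei were then stained with Hoechst for 40 min and scanned for DNA content.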
D3 antag: antagonists of human D3 dopamine receptor; 360,000 tested, 2.5% active; D3R cells, DiscoveRx beta-arrestin luminescence, antagonist mode; active compounds read low; max response, negative = inhibition, %; AID 652054; in the data active = max response below about -50%; inconclusive = no clear call, values can overlap the other calls; also: % is scaled to controls: 0 for no effect and ±100 for the full control effect
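Cells plated overnight at 1500 cells/well, then exposed to library compounds with dopamine controls for 90 minutes at 37 degrees C. DiscoveRx reagent added for 30–60 minutes at room temperature; luminescence read, quantitative HTS format.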
* marks the source's active call; other numbers are inactive results; i = inactive; u = inconclusive; x = no result shown. A selection: hits, their analogues and other compounds. The true share with any hit is near 8.9%. Unless noted, calls follow the shape of the dose curve; as a rule, active = well fitted curve in the direction sought with a large enough effect; inconclusive = small, poorly fitted or top-dose-only effect, or another doubt; inactive = no such curve, though single readings can be large; an effect the other way counts as inactive or inconclusive.

SMILES	MCF10A rereplic	DRD3 agonist	KB-V1 cytotox	KB-3-1 cytotox	SW480 rereplic	D3 antag
COc1ccc(/C=N/NC(=O)c2cc3c(OC)ccc(OC)c3[nH]2)cc1O	u	-9	9.2µM*	2.9µM*	u	5
COc1cccc(C(=O)CN2C3=NCCCN3c3ccccc32)c1	-2%	-2	i	i	-2%	-62*
COc1ccc(-c2cc(C(F)(F)F)nc(SCC(=O)NCCc3ccccc3)n2)cc1OC	x	3	i	i	x	x
CN1CCN(NC(=O)c2cc(-c3ccc(Cl)s3)nc3ccccc23)CC1	15µM*	-10	i	i	16µM*	u
Cc1ccc(NC(=O)N2CCN(Cc3nc4ccc(C)cc4o3)CC2)c(Cl)c1	x	15	i	i	x	x
Cc1c(C#N)c(O)n(CCO)c(=O)c1N=Nc1ccc2c(c1)COC2=O	u	-46	i	i	12%	-59*
COc1cc(Cn2c(N)c(C#N)c3nc4ccccc4nc32)cc(OC)c1	4.6µM*	-4	i	i	8.2µM*	-18
CC1CCN(CCCCOc2ccc(C(C)(C)C)cc2)CC1	-2%	-20	i	u	u	-88*
NC(=O)C1CCN(c2ncc(-c3cccc(N4CCCC4)c3)s2)CC1	x	x	u	i	x	x
CC(=O)N1N=C(c2ccc3ccccc3c2)OC1(C)C	u	0	18µM*	u	0%	2
Cc1ccc2cccc(NS(=O)(=O)c3ccccc3)c2n1	3.3µM*	-9	u	u	u	u
CC(=O)Nc1ccc(Sc2ncccc2C(=O)Nc2ccc(OC(F)(F)F)cc2)cn1	-6%	-2	u	i	-3%	-21
O=C(O)c1ccc(Sc2nnc(-c3cccc(Br)c3)o2)c([N+](=O)[O-])c1	11%	-2	i	i	-1%	-66*
COc1ccc(NC(=O)/C=C/c2cc(Br)ccc2OC)cc1	u	-12	i	i	-1%	-12
C=CCS(=O)(=O)c1nc2ccccc2s1	7.3µM*	-1	23µM*	u	u	35
COc1cc(F)cc(-c2ccc3c(c2)c(-c2cccs2)c(-c2cc(OC)cc(OC)c2)n3C)c1	u	-10	i	i	-3%	4
COc1ccccc1Cn1c(SCC(=O)C(C)(C)C)nc2ccccc2c1=O	x	-7	i	i	x	x
O=C(CN1C(=O)/C(=C\c2cccc(Br)c2)Oc2ccccc21)NCCCN1CCOCC1	2.9µM*	-5	u	i	15µM*	-11
O=C(NCc1ccccc1)Nc1cccn(Cc2ccccc2F)c1=O	7%	6	10µM*	i	10%	9
CC(C)CNC(=O)COC(=O)c1c2c(nc3ccccc13)CCC2	1%	-3	u	i	3%	8
O=C(N/N=C/c1cccnc1)c1ccccc1OCc1ccc(Br)cc1	2%	-5	i	i	-2%	1
O=C(Nc1ccc(O)c2c(=O)cc(-c3ccccc3Cl)oc12)c1ccc(F)cc1	9%	1	i	i	-16%	33
N#Cc1c(-c2ccncc2)cc(-c2ccc(F)cc2)nc1N	-1%	0	i	i	1%	5
O=C(Cn1c(=O)c2cccn2c2ccc(F)cc21)NCc1cccc(Cl)c1	x	10	x	x	x	x
CC(C)CC(NC(=O)C(COC(C)(C)C)NC(=O)C(Cc1ccc(O)cc1)NC(=O)C(CO)NC(=O)C(Cc1c[nH]c2ccccc12)NC(=O)C(Cc1cnc[nH]1)NC(=O)C1CCC(=O)N1)C(=O)NC(CCCN=C(N)N)C(=O)N1CCCC1C(=O)NNC(N)=O (centres undefined)	-4%	x	x	x	0%	x
SMILES	MCF10A rereplic	DRD3 agonist	KB-V1 cytotox	KB-3-1 cytotox	SW480 rereplic	D3 antag
CCOC(=O)C1=C(O)CSC1=Nc1cccc2ccccc12	3%	-3	23µM*	i	-41%	-6
O=C(Cc1cccs1)N[C@@H]1C(=O)N2C(C(=O)[O-])=C(C[n+]3ccccc3)CS[C@H]12	x	7	x	x	x	x
COc1cc(OC)c(OC)cc1/C=c1\[nH]c(=O)/c(=C/c2cc(OC)c(OC)cc2OC)[nH]c1=O	x	x	i	u	x	x
O=C(N/N=C/c1cccnc1)c1cc(-c2ccc(Cl)cc2)nc2ccccc12	u	-2	u	i	9%	11
CC(=O)c1cccc(NC(=O)Cn2c(-c3cncs3)nc3ccccc32)c1	x	5	i	i	x	x
N#Cc1c(NC(=O)CSc2nnnn2C2CCCCC2)sc2c1CCCC2	27%	-8	23µM*	i	-2%	13
CCOc1ccc(CNC(=O)Cn2ccc3cc(S(=O)(=O)N4CCCCC4)ccc32)cc1	x	0	i	i	x	x
CC(=O)Nc1ccc(N2CCN(C(=O)c3cccs3)CC2)cc1	2%	2	i	i	11%	1
Cc1ncc(CO)c2c1Oc1nc(-c3ccccc3Cl)nc(SCc3ccccc3F)c1C2	x	6	i	i	x	x
CC(C)(C)N(Cc1ccc2c(c1)OCO2)C(=O)/C=C\S(=O)c1ccccc1 (centres undefined)	10µM*	-7	i	u	9.2µM*	u
CCCNC(=O)c1c(NC(=O)c2ccccc2F)sc2c1CCCCC2	x	-2	i	i	x	x
Clc1ccccc1-c1ccc(CN2CCN(c3ccccc3)CC2)o1	u	2	i	i	-1%	-67*
CC(C)CC(NS(=O)(=O)OCC(Cl)(Cl)Cl)c1ccccc1 (centres undefined)	u	3	23µM*	i	-1%	-26
CCOCCc1nn2c(=O)cc(COC(=O)c3ccco3)nc2s1	x	2	i	i	x	x
COc1ccc(-n2nc(C(=O)Nc3ccc(C(C)=O)cc3)nc2-c2ccccc2)cc1	x	-3	i	u	x	x
CCN(CC)S(=O)(=O)c1cccc(-c2n[nH]c(=S)n2/N=C/c2ccc(Br)cc2)c1	12%	-5	u	i	-2%	-54*
Cc1ccc(C2CC(c3ccccc3)=NN2c2ccc(S(N)(=O)=O)cc2)cc1 (centres undefined)	x	7	i	u	x	14
COc1cc(Cl)c(C)cc1NC(=O)CSc1cc(-c2ccccc2)nc(C)n1	x	16	x	x	x	x
COc1ccc(/C=N/Nc2nonc2N)c(OC)c1	-4%	-4	4.1µM*	u	u	-7
COc1cccc(CNC(=O)c2ccc3c(c2)nc2n3CCCCC2)c1OC	x	-13	x	x	x	x
COc1cccc(-c2cccc(NC(=O)C3CCN(CCCn4cccn4)CC3)c2)c1	x	-1	i	i	x	-3
O=C(CN1CCOCC1)Nc1ccc(Br)cn1	u	-4	i	i	21µM*	-17
C=CCN1CC(c2nc3ccccc3n2Cc2ccccc2)CC1=O (centres undefined)	11%	1	12µM*	i	-2%	4
